These results are taken from PubChem BioAssay (NCATS).

Values without a mark were called inactive. Records with an inconclusive call do not appear. Activity calls are given as the source filed them. Calls come from the whole dose curve; as a rule, active = well fitted curve in the direction sought with a large enough effect; inconclusive = small, poorly fitted or top-dose-only effect, or another doubt; inactive = no such curve, though single readings can be large; an effect the other way counts as inactive or inconclusive.

Assay [1] in a line: OV-KATE Cancer Cell Toxicity qHTS against the NCATS CANVASS Library (AID 1347345). The method, boiled down:
(§1)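 Following a 4 h pre-incubation of 1000 seeded cells, compounds were pinned in an 11-pnt dilution series and left for 72 h; viability then came from CellTiter-Glo.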

Assay [2] in a line: OV-SAHO Cancer Cell Toxicity qHTS against the NCATS CANVASS Library (AID 1347348). Note: series mostly up to about 38 µM; nearly all actives have a fitted effect of over 55% in size. The method, boiled down: as §1
The nature of assay [3]: SW1088 Cancer Cell Toxicity qHTS against the NCATS CANVASS Library (AID 1347350). Note: nearly all actives have a fitted effect of over 75% in size. Note: potency is the fitted concentration of half-maximal effect. In short, it runs like this:
as §1

A short description of assay [4]: HEK-293 Cancer Cell Toxicity qHTS against the NCATS CANVASS Library (AID 1347355). Note: nearly all actives have a fitted effect of over 65% in size. Note: potency is the fitted concentration of half-maximal effect. The method, boiled down: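 qHTS cytotoxicity: compounds tested in 11 concentrations on 1000 seeded cells per well over 72 h; bortezomib served as control; signal from CellTiter-Glo luminescence.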
Assay [5] is described as follows: HPAF-II 12hr Apoptosis Induction qHTS against the NCATS CANVASS Library (AID 1347358). In short, it runs like this: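 Apoptosis in HPAF-II pancreatic cancer cells is scored as caspase 3/7 luminescence following a 12-hour exposure to an 11-point compound series.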
A short description of assay [6]: HEK293 24hr Apoptosis Induction qHTS against the NCATS CANVASS Library (AID 1347359). In short, it runs like this:
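HEK293 cells (500/well, DMEM + 10% FBS) were exposed to compounds in an 11-point series for 24 hours at 37 degrees C, then caspase-3/7 activity was read by Caspase-Glo DEVD luciferase luminescence after 15 min.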

Assay [7] in a line: KB-8-5-11 Cancer Cell Toxicity qHTS against the NCATS CANVASS Library (AID 1347364). Note: nearly all actives have a fitted effect of over 75% in size. In short, it runs like this:
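Natural products were titrated in 11 points onto KB-8-5-11 cells, 500 per well, and cytotoxicity was scored from CellTiter-Glo luminescence after 72 hr culture.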

A short description of assay [8]: SDT Cancer Cell Toxicity qHTS against the NCATS CANVASS Library (AID 1347365). Note: nearly all actives have a fitted effect of over 60% in size. Note: potency is the fitted concentration of half-maximal effect. The method, boiled down: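 Dispense 500 SDT cells per well; pin-transfer compounds; incubate 72 hr at 37C, 5% CO2, 95% RH; add CellTiterGlo and read luminescence.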
Assay [9] in a line: qHTS for ATAD5 Agonist screened against the NCATS CANVASS Library (AID 1347367).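 Note: luciferase reporter driven by ATAD5 which rises upon DNA damage.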 In short, it runs like this:
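Step one plated reporter cells and let them acclimate 5hr. Step two pinned compounds with MMS as positive and 0.46% DMSO as negative control. After 16hr incubation, fluorescence viability then luminescence were read.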

Assay [10] in a line: G06 Cancer Cell Toxicity qHTS against the NCATS CANVASS Library (AID 1347368). Note: nearly all actives have a fitted effect of over 60% in size. Note: potency is the fitted concentration of half-maximal effect. The method, boiled down: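 Cytotoxicity toward canine glioma G06 cells is scored from cellular ATP via luminescence after 72 hr compound exposure at 500 cells/well.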
Assay [11] can be described thus: DH5-alpha competent E. coli microbial cell viability qHTS against the NCATS CANVASS Library (AID 1347377). To be noted: outcome: dose series up to 46.1 µM unless noted. In short, it runs like this: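 Cell viability of competent DH5-alpha E. coli is scored from ATP content by luminescence. Cells sit overnight at 37C with compound across an 11-point concentration series.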

A short description of assay [12]: Inflammasome Signaling qHTS Counterscreen: IL-1-beta AlphaLISA counterscreen against the NCATS CANVASS Library (AID 1347381).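 Note: cell-free check with purified IL-1β in medium and no THP-1 cells; series mostly up to about 57 µM.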 In short, it runs like this: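 To flag interference with the AlphaLISA read-out, a known amount of purified IL-1-beta (4 pg) replaced cell supernatant. Detection used anti-IL-1-beta acceptor beads, biotinylated antibody and streptavidin donor beads at room temperature.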

Assay [13] can be described thus: qHTS for Activators of p53 Stress Response Pathway screened against the NCATS CANVASS Library (AID 1347388). The method, boiled down:
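p53RE-bla HCT-116 cells (4000/well) were plated 5 h at 37C, exposed to compounds for 16 h at 37C over an 11-point concentration series, then loaded with CCF4 for 2 h at room temperature; 460/530 nm emission ratio read.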

The nature of assay [14]: qHTS for activators of Nrf2/ARE signaling pathway screened against the NCATS CANVASS Library (AID 1347391). Note: nearly all actives have a fitted effect of over 60% in size. Note: potency is the fitted concentration of half-maximal effect. In short, it runs like this: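 Cells carrying an ARE-driven beta-lactamase reporter (HepG2 background) are dosed for 16 h, then stained with CCF4. Cell viability in the same wells is measured by CellTiter-Glo luminescence.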
The nature of assay [15]: qHTS for inhibitors of ER calcium dysfunction: SERCaMP assay screened against the NCATS CANVASS Library (AID 1347393). Note: nearly all actives have a fitted effect of over 40% in size. Note: potency is the fitted concentration of half-maximal effect. The method, boiled down: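 qHTS in SH-SY5Y reporter cells: 16 h compound pretreatment, 4 h thapsigargin, then secreted Gaussia luciferase measured by luminescence.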
A short description of assay [16]: qHTS for inhibitors of Wild type Zika virus screened against the NCATS CANVASS Library (AID 1347396).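 Note: ATP luminescence of surviving cells so rescue from viral cell killing; series mostly up to about 46 µM.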 In short, it runs like this:
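Vero 766 cells, 1000/well, o/n attach; cpds pin-transferred (11-pt qHTS); WT Zika added; 72 h, 37C, 5% CO2; CellTiter Glo lumi. Uninfected + vehicle = 100% inhibition.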

Assay [17] is described as follows: A2780 Cisplatin Sensitive Ovarian Cancer Cell Toxicity qHTS against the NCATS CANVASS Library (AID 1347353). Note: nearly all actives have a fitted effect of over 60% in size. Note: potency is the fitted concentration of half-maximal effect. The method, boiled down:
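Seventy-two-hour exposure of cisplatin-sensitive A2780 ovarian cells to an 11-concentration qHTS series; cytotoxicity is inferred from loss of ATPLite luminescence. Bortezomib titration served as positive control.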

The target of assay [18] is Luciferin 4-monooxygenase (Photinus pyralis) (UniProt P08659). In words: Firefly luciferase counterscreen qHTS: Assay Interference Panel against the NCATS CANVASS Library (AID 1347363). Note: series mostly up to about 57 µM. In short, it runs like this:
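Purified P. pyralis luciferase was added to compounds (11-point series) preincubated 15 min at room temperature with substrate containing 0.013 mM D-luciferin and 0.013 mM ATP; luminescence was read after 5 min.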

Assay [19] in a line: qHTS for Hypoxia signaling pathway (HIF-1) antagonists against the NCATS CANVASS Library (AID 1347374). Note: nearly all actives have a fitted effect of over 60% in size. Note: potency is the fitted concentration of half-maximal effect. In short, it runs like this:
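HRE-bla ME-180 cells (2,000/well, 0.5% dialyzed FBS) were pre-incubated 5 h, then given an 11-point compound series plus CoCl2 (60 uM solution as added) for 17 h at 37C. CCF4 β-lactamase read (ex 405, em 460/530 nm) after 2 h at RT.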

The nature of assay [20]: qHTS for activators of dead-cell proteases activity screened against the NCATS CANVASS Library (AID 1347392).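 Note: luminescence from protease leaking out of membrane-damaged cells cleaving impermeant substrate; rising signal means more cytotoxicity.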 The method, boiled down: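 HepG2 cells (2000/well) attached 18 h at 37C, then exposed 5 h to compounds (11-point qHTS). Dead-cell protease activity read as luminescence from cell-impermeant AAF-aminoluciferin substrate after 15 min at room temperature.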

Sequence of Luciferin 4-monooxygenase (Photinus pyralis) (P08659 whole entry, looked up): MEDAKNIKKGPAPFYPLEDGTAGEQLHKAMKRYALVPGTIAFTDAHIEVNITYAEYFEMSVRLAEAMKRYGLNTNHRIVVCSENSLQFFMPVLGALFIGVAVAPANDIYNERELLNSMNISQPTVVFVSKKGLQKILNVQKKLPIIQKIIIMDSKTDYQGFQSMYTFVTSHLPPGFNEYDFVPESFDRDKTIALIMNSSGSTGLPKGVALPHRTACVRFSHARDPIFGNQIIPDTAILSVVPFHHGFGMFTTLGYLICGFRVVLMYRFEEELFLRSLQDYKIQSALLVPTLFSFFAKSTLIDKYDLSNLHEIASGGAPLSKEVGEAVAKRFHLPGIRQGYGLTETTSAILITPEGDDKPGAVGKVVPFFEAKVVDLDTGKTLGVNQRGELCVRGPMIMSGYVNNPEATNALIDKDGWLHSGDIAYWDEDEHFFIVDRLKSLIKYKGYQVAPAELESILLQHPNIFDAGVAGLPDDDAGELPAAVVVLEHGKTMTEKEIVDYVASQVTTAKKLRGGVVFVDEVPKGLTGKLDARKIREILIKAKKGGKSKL

In the case of `C[n+]1cc2cc(C(N)=O)[nH]c3c(=N)c(Cl)c(N)c1c23`, the Potency result in assay [1], in [2], in [3], in [4], in assay [5] and in assay [6] was “inactive” throughout. Also, the Potency entry in assay [7], in [9], in assay [13], in [14] and in assay [15] was “inactive” each time. For the same compound, the results for the Potency in assay [8] and in assay [10] were 16.6 µM (active) and 5.26 µM (active), respectively. For the same compound, the outcome in assay [11], in assay [12] and in assay [16] was inactive.

As to `COC12OC1(C13OC1(OC)C(=O)c1cc4cc(C)oc(=O)c4c(O)c1C3O)C(O)c1c(cc3cc(C)oc(=O)c3c1O)C2=O` (configuration not stated), the Potency entry in assay [1], in assay [2], in [17], in [4], in [5] and in [18] was “inactive” in each case. For the same compound, the Potency entry in assay [7], in [8], in assay [9], in assay [10], in [13] and in assay [14] was “inactive” each time. For the same compound, the Potency entry in [20] and in assay [15] was “inactive” throughout. Further, the Potency is 18.8 µM (active) in [3] and 14.9 µM (active) in assay [19]. Moreover, the result in [11] and in assay [12] was inactive.

For the compound `CC(C)[C@]12CC[C@@]3(C)[C@H](C)CC[C@H](O)[C@@]3(CC1)c1cc3c(cc12)[nH]c1ccccc13`, the Potency entry in assay [1], in [5], in assay [18], in [8], in assay [9] and in [10] was “inactive” in each case. Further, the Potency result in assay [19], in assay [13] and in assay [20] was “inactive” in each case. Also, the outcome in assay [11] and in assay [16] was inactive.

`CCC(=O)N[C@@H](C[C@H](C)C(Cl)(Cl)Cl)C(=O)N1C(=O)C=C(OC)[C@@H]1CC(C)C`: the Potency entry in assay [1], in assay [2], in [6], in assay [9], in assay [19] and in [13] was “inactive” each time. The Potency entry in [20] and in [15] was “inactive” each time. Further, in assay [17], the Potency was 26.4 µM (active). In addition, the compound was classed as inactive in assay [11], in [12] and in [16].

Turning to `C=C1CC[C@@H](O[C@H]2C[C@@](O)([C@H](C)NC(=O)c3[nH]c(C)c(Cl)c3Cl)[C@H](O)[C@@H](C)O2)[C@@H]2C=C[C@H](C)C(/C(O)=C3/C(=O)[C@H](C(C)C)N([C@@H]4O[C@H](C)[C@H](OC(N)=O)[C@H](OC(C)=O)[C@@H]4OC)C3=O)[C@@H]12` (some centres not stated), the Potency entry in assay [1], in assay [4], in assay [5], in assay [6], in assay [18] and in assay [7] was “inactive” in each case. Further, the Potency result in [8], in assay [9], in [14] and in [15] was “inactive” each time. The figures for the Potency in assay [3] and in [19] were 5.95 µM (active) and 16.7 µM (active), respectively. Moreover, the result in [12] and in [16] was inactive.

As to `CC(=O)O[C@H]1c2ccccc2-c2c3c(cc4c2[C@@H]1N(C(C)=O)CC4)OCO3`, the Potency entry in [1], in assay [6], in [18], in [8], in assay [9] and in [10] was “inactive” each time. Further, the Potency entry in assay [19], in assay [13] and in [20] was “inactive” in each case. Further, the Potency in assay [3] is 26.6 µM (active); in [14], 8.31 µM (active); in [15], 34.3 µM (active). Besides, the call in assay [11], in assay [12] and in [16] was inactive.

For `C=C[C@@]1(C)CC[C@@H]([C@H](C)C(=O)/C=C/C(C)(C)O)O1`, the Potency entry in assay [1], in assay [3], in assay [5], in assay [18], in assay [9] and in assay [13] was “inactive” each time. For the same compound, in [20], the Potency result was “inactive”. Moreover, the Potency in assay [4] is 26.4 µM (active); in assay [14] it was 13.2 µM (active). The outcome in [11] and in assay [16] was inactive.
